Results on 15 compounds are retold here after PubChem BioAssay (NCI).

Experiment in all cases: NCI-60 one-dose screen, 48 h (100 = growth as untreated, 0 = no growth, -100 = all killed)
Common to all, as to details: 10 µM unless noted

The subject of assay [1] is SK-MEL-2 melanoma.
For assay [2], the system named is EKVX NSCLC.
Assay [3] deals with SN12C renal.
Assay [4] has as its system UO-31 renal.
Assay [5] deals with TK-10 renal.
Assay [6] has as its system ACHN renal.
The test system of assay [7] is CAKI-1 renal.
Assay [8] deals with A498 renal.
The test system of assay [9] is CCRF-CEM leukemia.
Assay [10] has as its system MOLT-4 leukemia.
Assay [11] deals with SR leukemia.
Assay [12] concerns RPMI-8226 leukemia.
The test system of assay [13] is OVCAR-8 ovarian.
The test system of assay [14] is OVCAR-5 ovarian.
The subject of assay [15] is OVCAR-4 ovarian.
For assay [16], the system named is SK-OV-3 ovarian.
Assay [17] relates to IGROV1 ovarian.
Assay [18] concerns OVCAR-3 ovarian.
For assay [19], the system named is NCI/ADR-RES ovarian.
The test system of assay [20] is HS 578T breast.

SMILES strings stand for the structures. Compounds without any hit were thinned out: in the full panel of roughly 83,000, 20% have a hit.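 Growth was measured after 48 h exposure to one concentration of compound in 96-well plates. Values under 10 count as active.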 Values without a mark were called inactive. Active and inactive are the calls of the source.

With `CCN1CCN(C(=O)[C@]23CCC(C)(C)C[C@@H]2C2=CC[C@@H]4[C@@]5(C)CCC(=O)C(C)(C)[C@@H]5CC[C@@]4(C)[C@]2(C)CC3)CC1`, the growth in assay [1] was 77.1%; in assay [2] it was 63.3%; in [3], 51.8%; in assay [4], 34.1%; in assay [5] it was 80.4%; in [6] it was 65.7%. Also, the growth in assay [7] is 60%; in [8], -7.95% (active); in assay [9] it was 37.5%; in assay [10], 10.1%; in assay [11] it was 12.2%; in assay [12] it was 9.86% (active). Also, the growth in assay [13] is 63%; in [14], 72.2%; in assay [15], 50.7%; in [16] it was 70.1%; in assay [17], 65%; in [18], 56.4%. Besides, in assay [19], the growth was 39.7%.
Turning to `COc1ccc(C(C)=O)cc1S(=O)(=O)Nc1c(N)nc(SC)[nH]c1=O`, the growth in assay [1] was 111%; in [2], 101%; in assay [3], 103%; in [4], 94.5%; in assay [5], 109%; in [6], 106%. The growth in assay [7] was 93.2%; in [8], 106%; in assay [9], 107%; in assay [10] it was 99.6%; in assay [11] it was 103%; in assay [12], 96.6%. In addition, the growth in assay [13] was 105%; in assay [14], 104%; in [15], 108%; in assay [16], 124%; in assay [17] it was 102%; in assay [18], 103%. The growth was 96.9% in assay [20] and 103% in assay [19].
Consider `COc1cc(OC)c(/C=C/C(=O)c2c(OC)cccc2OC)c(OC)c1`, for which the growth in [1] is -14.9% (active); in assay [2], 42.9%; in [3], 24.1%; in assay [4], 28.9%; in assay [5], 33.5%; in assay [6], 19.6%. Further, the growth in assay [7] is 14.8%; in [8] it was 21.4%; in assay [9], 16.2%; in assay [10], 18.6%; in [11], 23.3%; in [12], 16.7%. For the same compound, the growth in [13] was 24.2%; in [14], 4.82% (active); in [15] it was 68.4%; in assay [16], 21.7%; in [17], -1.35% (active); in assay [18], -42.2% (active). For the same compound, the growth in assay [19] is -22.1% (active).
As for `O=C1Nc2ccccc2/C1=C/c1cccn1CCCCn1c2ccccc2c(=O)c2ccccc21`, the growth in [1] was 84%; in [2], 86.1%; in assay [3], 97.9%; in [4] it was 49.7%; in assay [5], 104%; in [6] it was 76.3%. The growth in [7] was 69.5%; in assay [8] it was 109%; in [9] it was 52.8%; in assay [10], 47.7%; in assay [11] it was 80.1%; in assay [12], 33.5%. Also, the growth in assay [13] is 58.8%; in assay [15], 65.8%; in assay [16], 94.6%; in assay [17], 77.3%; in assay [18], 86.7%; in assay [20], 86.3%. Further, in [19], the growth is 73.9%.
`COc1ccccc1CNc1c2ccccc2nc2ccccc12`: the growth was 73.5% in assay [1]; 65.7% in [2]; 34.7% in [3]; 33.7% in assay [4]; 55.5% in assay [5]; 22.7% in assay [6]. Further, the growth in assay [7] was 45.7%; in assay [8], 13.3%; in assay [9], 37.5%; in [10] it was 20.7%; in [11], 9.9% (active); in assay [12] it was 8.12% (active). The growth is 31.9% in assay [13]; 49.8% in [14]; 42.2% in [15]; 61.4% in assay [16]; 26.3% in [17]; 54.3% in [18]. Also, in assay [19], the growth was 34.8%.
For `COC1=CC(c2ccc[nH]2)=N/C1=C\c1[nH]c(C)c(CC(=O)NCc2ccccc2)c1C`, the growth in assay [1] is 16.7%; in assay [2], 21.1%; in [3], 29.1%; in assay [4] it was -17.4% (active); in assay [5] it was 24.9%; in assay [6], 8.33% (active). Further, the growth was 1.97% (active) in [7]; -5.8% (active) in [8]; 22.4% in [9]; 3.45% (active) in assay [10]; -29.1% (active) in assay [11]; 18.4% in assay [12]. In addition, the growth was 19.4% in assay [13]; 46.3% in assay [15]; 25.7% in [16]; 38.2% in [17]; 11.1% in [18]; 24.6% in assay [20]. Moreover, the growth in assay [19] was -40.7% (active).
Take `O=C(O)c1cn(C2CC2)c2cc(N3CCN(Cc4ccc5ccccc5c4O)CC3)c(F)cc2c1=O`: the growth was 76.3% in assay [1]; 66.7% in assay [2]; 32.5% in assay [3]; 42.2% in [4]; 67.7% in [5]; 59% in [6]. Moreover, the growth in assay [7] was 15.2%; in [8] it was -7.61% (active); in assay [9] it was 68.2%; in assay [10], 39%; in [11] it was 6.63% (active); in [12] it was 73.5%. For the same compound, the growth in [13] is 14.4%; in [14] it was 51%; in assay [15], 32.5%; in assay [16] it was 49.7%; in [17], 33.3%; in assay [18] it was -26.2% (active). For the same compound, the growth in assay [19] is 48%.
In the case of `OB1OCc2cc(/C=C/c3cccc(C(F)(F)F)c3)ccc21`, the growth in [1] is 60.2%; in assay [2] it was 26.5%; in assay [3] it was 15.2%; in assay [4], -28.6% (active); in assay [5], -19.3% (active); in assay [6] it was -91.6% (active). Moreover, the growth in [7] is -46% (active); in assay [8], 6.25% (active); in assay [9], 7.57% (active); in assay [10] it was -3.42% (active); in assay [11], -1.55% (active); in assay [12] it was 15.7%. The growth in assay [13] was 10.8%; in assay [15] it was -12.9% (active); in assay [16], 15.9%; in assay [17] it was 16.8%; in assay [18], -27.3% (active); in assay [20], 23.3%. Further, the growth in assay [19] was 15.2%.
`c1cnc2c(-c3nc4ccc5[nH]ncc5c4c4c3CCCC4)c[nH]c2c1`: the growth was 58.5% in assay [1]; 49.5% in assay [2]; 27.4% in assay [3]; 43.7% in assay [4]; 50.1% in assay [5]; 27.1% in assay [6]. Also, the growth in assay [7] was 57%; in assay [8], 64.2%; in [9], 11.4%; in assay [10], 5.62% (active); in assay [11], 5.93% (active); in assay [12] it was 34.5%. The growth in [13] was 23.8%; in assay [14] it was 37.3%; in assay [15], 27.9%; in assay [16] it was 51.5%; in assay [17], 18%; in [18], 26.4%. Also, the growth in [20] is 63.4%; in assay [19], 80.6%.
Turning to `Clc1cc(Cl)c(Cl)c(-c2nnc(SCc3ccncc3Br)o2)c1`, the growth was 91.8% in assay [1]; 84.5% in assay [2]; 92.3% in assay [3]; 67.4% in assay [4]; 117% in [5]; 94.4% in [6]. The growth in assay [7] was 65.8%; in assay [8] it was 94.8%; in [9] it was 77.1%; in [10], 75.1%; in assay [11], -26.8% (active); in assay [12], 72.9%. Also, the growth was 120% in assay [13]; 80.1% in [14]; 90.6% in [15]; 101% in assay [16]; 72.9% in [17]; 89% in [18]. Also, the growth in assay [20] was 90.4%; in assay [19] it was 89.6%.
On to `Cc1c2cnccc2c(C)c2c1c1cc(C#N)ccc1n2C`, for which the growth is -75.4% (active) in assay [1]; -3.54% (active) in [2]; -5.29% (active) in [3]; -4.29% (active) in [4]; -13% (active) in assay [5]; -2.32% (active) in [6]. Moreover, the growth was 6.63% (active) in assay [7]; -65.6% (active) in assay [8]; -16.8% (active) in assay [9]; -11.2% (active) in assay [10]; 0.777% (active) in assay [11]; -22.9% (active) in assay [12]. The growth in [13] is 6.24% (active); in assay [14] it was -15% (active); in assay [15] it was -39.4% (active); in assay [16], -3.17% (active); in assay [17], -11.4% (active); in assay [18] it was -7.57% (active). Also, the growth in assay [19] is -9.81% (active).
In the case of `CCOC(=O)C(=O)C(C(=O)OCC)c1ccccc1` (stereo not drawn), the growth in assay [1] was 101%; in assay [2], 103%; in assay [3], 108%; in [4], 87.7%; in assay [5] it was 106%; in assay [6], 105%. For the same compound, the growth was 97.9% in assay [7]; 107% in assay [8]; 90.4% in assay [9]; 90% in [10]; 94.7% in [11]; 94.3% in assay [12]. Also, the growth in assay [13] is 120%; in assay [14], 106%; in assay [15], 106%; in assay [16] it was 110%; in [17], 122%; in [18], 120%. In addition, in assay [19], the growth is 109%.
On to `COc1ccc2cc1Oc1ccc(cc1)C[C@H]1c3c(cc4c(c3Oc3cc5c(cc3OC)CCN(C)[C@@H]5C2)OCO4)CCN1C`, for which the growth in [1] is 69.9%; in assay [2], 75.1%; in assay [3] it was 60.3%; in [4], 60.6%; in assay [5] it was 44.8%; in assay [6] it was 63%. For the same compound, the growth was 70.8% in [7]; 32.2% in assay [8]; 21% in assay [9]; 31.5% in [10]; -17.3% (active) in assay [11]; 48% in [12]. For the same compound, the growth in assay [13] is 43.9%; in [14] it was 90.2%; in [15], 64.8%; in assay [16], 110%; in assay [17], 44.3%; in assay [18], 49.5%. For the same compound, the growth in assay [19] is 76.2%.
For `CCCCCCCC[C@@H]1N[C@@H](C(=O)OC)Cc2c1[nH]c1ccccc21`, the growth in assay [1] was 109%; in assay [2], 92%; in assay [3] it was 97.4%; in assay [4], 73.9%; in assay [5], 101%; in [6], 94.6%. In addition, the growth is 78.8% in assay [7]; 88.7% in assay [8]; 92.3% in [9]; 93% in assay [10]; 107% in assay [11]; 95.4% in [12]. The growth was 98.6% in [13]; 89% in assay [14]; 91.9% in assay [15]; 101% in assay [16]; 82.9% in assay [17]; 101% in assay [18]. Besides, the growth in [19] is 86.5%.
With `CSc1nc(N)c(NS(=O)(=O)c2ccc(C(C)=O)cc2)c(=O)[nH]1`, the growth in [1] was 100%; in assay [2], 97.2%; in assay [3], 101%; in assay [4], 100%; in [5], 119%; in assay [6], 108%. Moreover, the growth in [7] is 90.1%; in assay [8] it was 105%; in [9] it was 109%; in [10] it was 112%; in [11], 119%; in assay [12] it was 110%. The growth in assay [13] is 107%; in assay [14], 104%; in assay [15], 117%; in assay [16], 117%; in assay [17], 106%; in assay [18], 105%. Also, the growth in assay [19] is 96.8%.
